HepG2 tox-1: counter-screen for TGF-b inhibitors: cytotoxicity in HepG2 cells; actives 0.76% (n = 410,000); HepG2 CAGA-GFP viability, ATP luminescence, 18 h; Potency, µM (doses to about 46.1 µM), for the others: at the top dose activity change, negative = cytotoxicity, actives largely listed as cytotoxic; further: potency means the concentration at half of the fitted maximal effect
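HepG2 CAGA-GFP cells (1000/well, DMEM with 1% FBS) received compound, then TGF-beta at 500 pg/mL final, and were incubated 18 hours at 37 degrees C. Viability was read by CellTiter-Glo luminescence. Media-only wells were set as complete cell-killing and DMSO as no toxicity.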
IL-1B inflam inh: inflammasome signaling inhibition, IL-1 beta readout | THP-1 LPS/ATP IL-1B secretion, AlphaLISA, 16 h; stronger effect = lower value | activity change, % at 57.5 µM | actives 4.7% (n = 360,000) | AID 743279; in the data active means activity change below about -50%; inconclusive means mostly about -30% to -49%; further: on the % scale 0 is the no-effect control and ±100 the full control effect
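Secreted IL-1B measured by AlphaLISA bead assay after 16 h compound exposure of THP-1 cells; compounds (final up to 57.5 uM) added 1 h before LPS (250 ng/mL) and ATP (1.25 mM) stimulation; lower signal means less secretion.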
S2 tox: viability counter-screen for ATXN expression inhibitors; S2 cells (HEK-293 line with an ATXN2-luciferase reporter) viability, CellTiter-Fluor protease fluorescence, 24 h; Potency, µM (titrated, usually from 56.7 µM), most hits filed as cytotoxic; actives 0.49% (n = 400,000); further: potency means the concentration at half of the fitted maximal effect; nearly all actives have a fitted effect of over 40% in size
TGFb inhibitor: blocks TGF-b signaling | HepG2 CAGA-GFP TGF-b/SMAD3 reporter, GFP fluorescence, 18 h; TGF-beta stimulated, 500 pg/mL final | Potency, µM (doses to about 46.1 µM), without a hit: top-dose activity, negative = inhibition, actives largely listed as inhibitors | actives 1.2% (n = 410,000) | AID 588855; further: potency means the concentration at half of the fitted maximal effect; on the % scale 0 is the no-effect control and ±100 the full control effect; nearly all actives have a fitted effect of over 65% in size
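HEPG2 CAGA-GFP cells (1000/well, DMEM with 1% FBS) were pre-incubated 2 h at 37 degrees C, given compound by pin tool, then stimulated with TGF-beta at 500 pg/mL final for 18 h before per-cell GFP fluorescence imaging.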
ATXN2 expr inh: ATXN2 expression inhibition | actives 0.72% (n = 360,000) | AID 1745845 | HEK-293 ATXN2-luciferase reporter, luminescence, 24 h | Potency, µM (doses to about 57 µM), for the others: top-dose activity change, negative = inhibition, most hits filed as inhibitors; further: potency means the concentration at half of the fitted maximal effect; on the % scale 0 is the no-effect control and ±100 the full control effect; nearly all actives have a fitted effect of over 55% in size
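qHTS (up to 57 uM final) was run with 24 h compound exposure of reporter cells at 37 °C. Each well was multiplexed: SteadyGlo luminescence measured ATXN2-luciferase expression after a fluorogenic Gly-Phe-AFC viability readout (25 uM final).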
TGFb confirm: TGF-b pathway inhibition, cherry-pick retest | shares compounds with TGFb inhibitor | Potency, µM (titrated, usually from 46.1 µM), without a hit: at the top dose activity, negative = inhibition, most hits filed as inhibitors | HepG2 CAGA-GFP TGF-b reporter, GFP fluorescence, 18 h; cells stimulated with TGF-beta, 500 pg/mL | actives 63% (n = 1,600); further: potency means the concentration at half of the fitted maximal effect; on the % scale 0 is the no-effect control and ±100 the full control effect; nearly all actives have a fitted effect of over 65% in size
HepG2 tox-2: HepG2 cytotoxicity, TGF-b inhibitor counterscreen. shares compounds with TGFb inhibitor. HepG2 CAGA-GFP viability, ATP luminescence, 18 h; cells stimulated with TGF-beta, 500 pg/mL. Potency, µM (titrated, usually from 46.1 µM), without a hit: top-dose activity, negative = cytotoxicity, actives largely listed as inhibitors. actives 27% (n = 1,600). AID 720535; further: potency means the concentration at half of the fitted maximal effect; on the % scale 0 is the no-effect control and ±100 the full control effect; nearly all actives have a fitted effect of over 70% in size
CCL64 TGFb inh: orthogonal confirmation of TGF-b inhibitors in CCL64 cells. actives 41% (n = 1,600). CCL64 CAGA-GFP reporter, TGF-b stimulated, GFP fluorescence, 18 h. Potency, µM (top dose mostly 46.1 µM), without a hit: at the top dose activity, negative = inhibition, actives largely listed as inhibitors. shares compounds with TGFb inhibitor; further: potency means the concentration at half of the fitted maximal effect; nearly all actives have a fitted effect of over 65% in size
COP TGFb inh: TGF-b inhibition validated with COP promoter; shares compounds with TGFb inhibitor; HepG2 COP-GFP TGF-b reporter, GFP fluorescence, 18 h; cells stimulated by added recombinant TGF-beta; Potency, µM (top dose mostly 46.1 µM), for inactives: at the highest dose activity, negative = inhibition, actives largely listed as inhibitors; actives 3% (n = 1,600); AID 720537; further: potency means the concentration at half of the fitted maximal effect; nearly all actives have a fitted effect of over 70% in size
Numbers without * were called inactive; i = inactive; ? = inconclusive; . = not tested or not shown. This is a sample that favours compounds with a hit; in the whole collection about 5.7% have one here. Unless noted, the call rests on the fitted dose curve; in most records, active means well fitted curve in the direction sought with a large enough effect; inconclusive means small, poorly fitted or top-dose-only effect, or another doubt; inactive means no such curve, though single readings can be large; an effect the other way counts as inactive or inconclusive.

SMILES | HepG2 tox-1 | IL-1B inflam inh | S2 tox | TGFb inhibitor | ATXN2 expr inh | TGFb confirm | HepG2 tox-2 | CCL64 TGFb inh | COP TGFb inh
COc1ccc(OC)c(S(=O)(=O)N2CCC(c3ccncc3)CC2)c1 | -5% | . | i | -4% | -5% | . | . | . | .
Cn1cnc([N+](=O)[O-])c1Sc1nc(N)nc2c1ncn2C1OC(CO)C(O)C1O (centres undefined) | -46% | -19 | ? | 2µM* | -33% | 2.9µM* | 0.92µM* | 3% | 65%
COc1ccc(CNc2cccc3[nH]c(C(F)(F)F)nc23)cc1OC | -31% | -9 | . | 5.6µM* | . | ? | -4% | -21% | -9%
CN(C)c1ncnc2c1ncn2C1OC(CO)C(O)C1O (centres undefined) | -69% | 35 | ? | 0.63µM* | 59% | 0.65µM* | 5.8µM* | ? | 5%
CCOC(=O)c1ccc(NC(=O)c2ccc(=O)n(Cc3cccc(C)c3)c2)cc1 | -41% | . | i | -18% | ? | . | . | . | .
COc1ccc(C(=O)Nc2ccc(C)c(S(=O)(=O)N3CCOCC3)c2)cc1S(=O)(=O)N1CCCC1 | -7% | 14 | i | 11µM* | -19% | ? | 2% | ? | 2%
CCn1nc([N+](=O)[O-])c(C(C#N)c2nc3cc(C(F)(F)F)ccc3s2)c(Cl)c1=O (centres undefined) | -100% | -97* | . | 0.35µM* | ? | 3.3µM* | 8.2µM* | 5.2µM* | -29%
COc1ccc(CNCCC(c2ccc(F)cc2)c2ccc(OC)cc2)cc1 (centres undefined) | -97% | . | i | ? | -14% | . | . | . | .
C=C[C@@H]1[C@@H](C)[C@H](C)C(=O)C([C@H](O)C(C)C)[C@@H]1C (some centres undefined) | 5% | . | . | 3% | . | . | . | . | .
Nc1ccccc1C(=O)/C=C/c1ccc2c(c1)OCO2 | -16% | -3 | ? | ? | 31% | . | . | . | .
COc1cc(OC)c(NC(=O)N2CCSc3ccccc32)cc1Cl | -12% | . | . | 0% | . | . | . | . | .
Cc1ccc(NC(=O)CN2C(=O)C(c3ccccc3)=NC23CCCCC3)cc1C | -22% | . | . | . | . | . | . | . | .
O=C1NC(Cc2ccc(O)cc2)c2nc3cc(F)c(F)cc3c(=O)n2-c2cc3ccccc3cc21 (centres undefined) | -20% | -28 | . | 16µM* | ? | ? | ? | ? | 62%
CCC(C)Sc1ccc([C@@H]2[C@@H]3C(=O)N(CC)C(=O)[C@@H]3[C@]3(C(=O)OC)CCCCN23)cc1OC (some centres undefined) | -7% | -13 | i | ? | -5% | ? | 2% | -23% | 5%
CC1CCCN(CCCNC(=O)c2ccc3c(c2)N(Cc2cccc(Cl)c2)C(=O)c2ccccc2S3(=O)=O)C1 (centres undefined) | -95% | . | . | ? | . | . | . | . | .
CC(=O)c1cn(CC(=O)Nc2c(C)cccc2C)c2ccccc12 | -16% | -15 | i | ? | -17% | ? | -10% | -3% | -1%
CCn1c(/C=C/c2cc(Br)ccc2O)nc2ccccc2c1=O | -43% | -58* | i | 10µM* | ? | ? | ? | -3% | 24%
CCCS(=O)(=O)Nc1ccc(Nc2c3ccccc3nc3ccccc23)c(OC)c1 | -84% | -94* | 12µM* | 10µM* | ? | ? | 15µM* | 13µM* | 5%
COc1ccc(-c2cccc(-c3cc(=O)oc4cc(OC)cc(OC)c34)c2)cc1 | 3% | 78 | i | 1.4µM* | 6% | 1.6µM* | -1% | 1.5µM* | -25%
Cn1cnc([N+](=O)[O-])c1Sc1nc(N)nc2c1ncn2C1CC(O)C(CO)O1 (centres undefined) | -39% | -15 | ? | 4µM* | -35% | 4.1µM* | ? | 19% | 82%
Oc1c(Cl)cc(CN2CCOCC2)c2cccnc12 | -49% | 95 | ? | 2.5µM* | . | ? | ? | ? | 6%
O=C(COc1ccc(C(=O)c2ccccc2)cc1)NCc1ccc(F)cc1 | 5% | -3 | ? | ? | -22% | 9.2µM* | -14% | ? | -4%
CC(=O)n1nc(-c2ccncc2)nc1SCC(=O)Nc1cccc(Cl)c1 | 5% | 40 | i | 4µM* | -17% | 3.7µM* | -13% | 7.3µM* | 19%
COc1ccc([C@H]2CC(=O)C=C(c3ccc(Cl)c(C(F)(F)F)c3)C2)cc1 | -37% | 0 | i | 8.9µM* | -2% | ? | ? | ? | 14%
CC(=NNC(=S)N1CCCC1)c1ccccn1 | -22% | 77 | ? | ? | . | ? | ? | ? | -14%
SMILES | HepG2 tox-1 | IL-1B inflam inh | S2 tox | TGFb inhibitor | ATXN2 expr inh | TGFb confirm | HepG2 tox-2 | CCL64 TGFb inh | COP TGFb inh
Cc1ccc(NC(=O)c2ccc(N(Cc3ccccc3)S(C)(=O)=O)cc2)cc1 | -22% | . | ? | ? | ? | . | . | . | .
O=C(C[n+]1c2ccccc2cc2ccccc21)c1ccc(F)cc1 | -28% | . | . | -2% | . | . | . | . | .
CCN1CCN(c2ccc(S(=O)(=O)N3CCCCC3)cc2NC(=O)c2ccc([N+](=O)[O-])s2)CC1 | -43% | -77* | ? | 8.9µM* | 25µM* | 16µM* | ? | ? | ?
O=C(Nc1ccc([N+](=O)[O-])cc1)Nc1ccc(Cl)cc1F | 2.8µM* | -93* | i | 2.2µM* | ? | ? | ? | 4.1µM* | 26%
Cc1ccc(C(C)CCN2CCOc3ccc(CN4CCOCC4)cc3C2)o1 (centres undefined) | . | . | i | . | . | . | . | . | .
Cc1nc(N2N=C3/C(=C/c4ccc(F)cc4)CCCC3C2c2ccc(F)cc2)sc1C(=O)N(C)C (centres undefined) | -15% | -2 | . | 13µM* | ? | 23µM* | ? | ? | 30%

Assay outcomes from PubChem BioAssay.
